CF NFkB inh = blocks PAF-induced NF-kB reporter in cystic fibrosis cells; KKLEB NF-kB-GFP reporter, GFP fluorescence overnight; inhibition, % at 5 µM; 360,000 tested, 0.86% active; AID 588850;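 active = at least 50% inhibition at 5 µM, scaled per plate between neutral and stimulator controls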;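 note: PAF is a Pseudomonas aeruginosa culture filtrate used as stimulus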
MITF TRPM1 inh = reduces MITF-dependent TRPM1 promoter luciferase signal. SK-MEL-5 TRPM1 promoter luciferase, 24 h. inhibition, % at 12.5 µM. 330,000 tested, 0.83% active;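 active = mean inhibition across replicates of 60% or more, whatever share of single replicates reaches that level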
HIF-2a block = HIF-2a inhibition; 786-0 RCC cells HIF-2a reporter, luciferase luminescence, overnight; inhibition, % at 18.8 µM; 360,000 tested, 0.72% active; AID 624352;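 active = inhibition of the luminescence signal of 40% or more relative to plate controls, in a single-dose primary screen at 18.75 µM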
Shn3 inh set2 = Schnurri-3 reporter inhibition in Clone20 osteoblasts; inhibition, % at 12.5 µM; Clone20 osteoblast Shn3 3'UTR firefly luciferase, 24 h; 360,000 tested, 0.52% active;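 active = mean inhibition of at least 75% with every replicate also reaching 75%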
Peg3 promoter = Peg3 promoter activity inhibition. HeLa PEG-Prom luciferase reporter, luminescence, overnight. inhibition, % at 20 µM. 360,000 tested, 1.7% active;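 active = inhibition of at least 50% at 20 µM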
KKLEB cytotox = CF airway cell cytotoxicity counter-screen | KKLEB CF airway cells viability, ATPlite luminescence, overnight; hits give low values; cells stimulated with P. aeruginosa culture filtrate | activity change (cytotoxicity), % at 5 µM | 360,000 tested, 0.36% active | AID 602141;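 active = corrected activity change at or below -50% at 5 µM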
Mdm2-MdmX confirm = Mdm2/MdmX (human) interaction inhibition, confirmed | shares compounds with HIF-2a block | SaOS-2 split-luciferase Mdm2/MdmX complementation, luminescence | inhibition, % at 8 µM | 740 tested, 99% active | AID 504601;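 active = mean inhibition of the luminescence signal across two replicates at or above 26 percent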
Target sequence (O15151 whole entry, looked up): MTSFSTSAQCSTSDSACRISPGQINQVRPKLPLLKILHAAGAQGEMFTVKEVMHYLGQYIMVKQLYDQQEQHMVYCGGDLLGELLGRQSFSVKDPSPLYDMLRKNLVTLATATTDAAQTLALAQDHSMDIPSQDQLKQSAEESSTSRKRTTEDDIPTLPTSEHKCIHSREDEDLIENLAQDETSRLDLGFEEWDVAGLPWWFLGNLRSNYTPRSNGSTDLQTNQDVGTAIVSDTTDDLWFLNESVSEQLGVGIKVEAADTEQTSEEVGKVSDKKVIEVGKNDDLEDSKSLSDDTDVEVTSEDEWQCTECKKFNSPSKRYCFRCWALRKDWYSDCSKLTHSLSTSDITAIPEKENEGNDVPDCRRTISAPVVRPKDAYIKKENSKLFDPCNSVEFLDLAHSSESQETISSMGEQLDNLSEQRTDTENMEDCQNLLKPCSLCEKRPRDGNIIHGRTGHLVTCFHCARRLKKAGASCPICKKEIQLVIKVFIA
Target sequence (Q00987 whole entry, looked up): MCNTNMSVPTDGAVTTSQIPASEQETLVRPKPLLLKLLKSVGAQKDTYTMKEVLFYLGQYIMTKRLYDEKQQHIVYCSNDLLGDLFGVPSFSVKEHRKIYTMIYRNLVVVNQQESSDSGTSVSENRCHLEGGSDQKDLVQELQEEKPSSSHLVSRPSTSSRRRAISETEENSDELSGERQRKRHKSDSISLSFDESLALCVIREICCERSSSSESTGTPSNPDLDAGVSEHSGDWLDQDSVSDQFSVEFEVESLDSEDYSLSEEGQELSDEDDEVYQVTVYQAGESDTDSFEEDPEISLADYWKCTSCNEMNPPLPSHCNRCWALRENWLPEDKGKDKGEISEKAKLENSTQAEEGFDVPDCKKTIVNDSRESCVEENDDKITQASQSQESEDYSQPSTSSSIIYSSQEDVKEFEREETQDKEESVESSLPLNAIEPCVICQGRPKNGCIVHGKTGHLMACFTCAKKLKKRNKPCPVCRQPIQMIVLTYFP
HIF-2a conf = confirmation of HIF-2a inhibitors | shares compounds with HIF-2a block | 786-0 RCC cells, HIF-2a luciferase reporter luminescence, overnight | inhibition, % at 18.8 µM | 1,800 tested, 56% active;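 active = mean inhibition across four replicates of at least 40 percent at the single tested concentration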
HIF-1a cs = HIF-1a inhibition counter-screen for HIF-2a hits; shares compounds with HIF-2a block; MiaPaCa-2 HIF-1a luciferase reporter, desferoxamine, overnight; inhibition, % at 18.8 µM; 1,800 tested, 72% active; AID 651589;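 active = mean inhibition of the reporter signal across four replicates at the single tested dose of 50% or more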
Of the large screens only hits and unclear results are named; the others gave an inactive call (follow-up assays come after a bar, where shown). Compounds with a hit are over-represented: about 2.7% of the library has one in this group of screens.

CC(C)(C)n1nc(-c2ccc(F)cc2)c2c(N)ncnc21	HIF-2a block 43.3 | HIF-2a conf 45.2 | HIF-1a cs inactive
O=C(Nc1ccc(Oc2ccc(NC(=O)Nc3ccccc3Cl)cc2)cc1)Nc1ccccc1Cl	none
O=C(CCl)Nc1cc(SCC(O)CO)cc([N+](=O)[O-])c1 (centres undefined)	CF NFkB inh 96, MITF TRPM1 inh 89, HIF-2a block 86, Peg3 promoter 106, KKLEB cytotox -93 | HIF-2a conf 88 | HIF-1a cs 107
CS(=O)(=O)c1nc(-c2ccc(F)cc2)cc(C(F)(F)F)n1	CF NFkB inh 91.6, MITF TRPM1 inh 97.3, HIF-2a block 94.6, Shn3 inh set2 89.1, Peg3 promoter 106.4, KKLEB cytotox -96.5 | HIF-2a conf 54.7 | HIF-1a cs 101.7
COc1ccc(C(NC(=O)c2c(F)c(F)c(F)c(F)c2F)c2ccccc2)cc1 (centres undefined)	HIF-2a block 83, Peg3 promoter 93 | HIF-2a conf 57 | HIF-1a cs 100
CC12CCC(=O)C=C1C(O)CC1C2CCC2(C)C1CCC2(O)C(=O)CO (centres undefined)	none
Cc1ccc(NC(=O)CSc2nc3ccc(Nc4nc(N5CCOCC5)nc(N5CCOCC5)n4)cc3s2)cc1	none
CC(C)NC(=O)C1(C)CSCC(=O)N1CC(F)(F)F (centres undefined)	none (no result: CF NFkB inh, MITF TRPM1 inh, Shn3 inh set2, Peg3 promoter, KKLEB cytotox)
Cc1cc(Cl)ccc1NC(=O)CN1C(=O)NC2(CCCc3ccccc32)C1=O (centres undefined)	none
CCc1cccc(CC)c1NC(=O)/C(C#N)=C/c1ccccc1C(F)(F)F	CF NFkB inh 69, MITF TRPM1 inh 89, HIF-2a block 92, Peg3 promoter 107, KKLEB cytotox -56 | HIF-2a conf 97 | HIF-1a cs 102
Cc1cc(C)c2nc(C)cc(N/N=C/c3ccc(O)cc3)c2c1	MITF TRPM1 inh 86, HIF-2a block 93, Peg3 promoter 108, KKLEB cytotox -81 | Mdm2-MdmX confirm 103
CNC(=S)N(Cc1ccc(OC)cc1)Cc1cc2cc(C)ccc2[nH]c1=O	none
CCCN1CCC(NC(=S)Nc2cccc(Cl)c2Cl)CC1	none
COc1ccc(-c2cc(C(=O)O)c3ccccc3n2)c(OC)c1	none
CC[C@@]1(C(=O)OC)N[C@H](CN(C)S(=O)(=O)c2ccc(F)cc2)[C@@H]2C(=O)N(C)C(=O)[C@@H]21	none
COc1cc(C(C[N+](=O)[O-])c2c(-c3ccccc3)cc3ccccn23)cc(OC)c1OC (centres undefined)	HIF-2a block 43 | HIF-2a conf inactive | HIF-1a cs 68
O=C(NCc1nnc(SCC(=O)N2CCOCC2)o1)c1ccccc1	none (no result: MITF TRPM1 inh)
CC(C)N(C)c1ncnc2c1ncn2[C@H]1CN(Cc2ccc(Cl)cc2)C[C@@H](CO)O1	none (no result: MITF TRPM1 inh)
COc1ccccc1-c1cc2nc(C)c(CCC(=O)NCc3ccco3)c(C)n2n1	HIF-2a block 48.5 | HIF-2a conf 55.3 | HIF-1a cs inactive
COc1ccc(CNC(=O)COC(=O)CCCOc2ccc(Cl)cc2Cl)cc1	HIF-2a block 43.2 | HIF-2a conf inactive | HIF-1a cs inactive
CCN(CC)CCNC(=O)C(=O)NCC1OCCN1S(=O)(=O)c1cccs1 (centres undefined)	none
O=C(NC(=S)Nc1ccc(CN2CCOCC2)cc1)c1ccc([N+](=O)[O-])cc1	none
CC(=O)OC1C=CCC2C(=O)c3cccc(O)c3C(O)C12 (centres undefined)	none
O=C(Nc1ccc(Cl)cc1)c1nc[nH]c1C(=O)NCCN(CCNC(=O)c1[nH]cnc1C(=O)Nc1ccc(Cl)cc1)CCNC(=O)c1[nH]cnc1C(=O)Nc1ccc(Cl)cc1	CF NFkB inh 71, Peg3 promoter 101, KKLEB cytotox -56 | Mdm2-MdmX confirm 100
CCCCOC(=O)c1ccc(NC(=S)NC(=O)c2c(Br)c(C)nn2C)cc1	HIF-2a block 45.9 | HIF-2a conf 55.6 | HIF-1a cs inactive
O=[N+]([O-])c1ccc(S(=O)(=O)N2CCN(Cc3ccco3)CC2)cc1	none
CC(=O)Nc1ccc(OCC(=O)c2ccc(C)cc2C)cc1	HIF-2a block 64.4 | HIF-2a conf 85.0 | HIF-1a cs inactive
CCN(CC(=O)Nc1cccc(Br)c1)Cc1nc2ccccc2c(=O)[nH]1	HIF-2a block 42 | HIF-2a conf inactive | HIF-1a cs inactive
CN1CCC(N2CCN(C3CN(Cc4ccccc4)S(=O)(=O)C3)CC2)CC1 (centres undefined)	none (no result: MITF TRPM1 inh)
O=C(CCCc1ccccc1)Nc1cccc(C(=O)O)c1	MITF TRPM1 inh 69.7, HIF-2a block 54.5 | HIF-2a conf 58.9 | HIF-1a cs inactive
COc1ccc(C2NC(=O)NC(C)=C2C(=O)OC2CCCC(C)C2)cc1 (centres undefined)	HIF-2a block 41, Peg3 promoter 52 | HIF-2a conf inactive | HIF-1a cs inactive
COc1ccc2cc(C(=O)Nc3ccccc3)sc(=O)c2c1OC	none
Cc1cc(NC(=O)CCCS(=O)(=O)c2nc(-c3cccs3)cc(C(F)(F)F)n2)no1	CF NFkB inh 89.9, MITF TRPM1 inh 95.2, HIF-2a block 93.6, Shn3 inh set2 94.8, Peg3 promoter 105.8, KKLEB cytotox -53.1 | HIF-2a conf 56.1 | HIF-1a cs 103.7
Cc1c(C(=O)N/N=C/c2c(O)ccc3ccccc23)nnn1-c1nonc1N	none | Mdm2-MdmX confirm 92
CC(C)(C)n1nnnc1C(c1ccc(F)cc1)N(Cc1ccc(F)cc1)Cc1ccco1 (centres undefined)	none
O=C(Nc1ccc([N+](=O)[O-])cc1)Nc1ccc(OC(F)F)c(Cl)c1	CF NFkB inh 64.1, MITF TRPM1 inh 75.6, HIF-2a block 41.6, Shn3 inh set2 87.7, Peg3 promoter 99.5, KKLEB cytotox -69.2 | HIF-2a conf inactive | HIF-1a cs 100.1
COc1cc(C(=O)C(=O)N2CCN(c3ccccc3)CC2)cc(OC)c1OC	none (no result: CF NFkB inh, MITF TRPM1 inh, Shn3 inh set2, Peg3 promoter, KKLEB cytotox)
Oc1ccc(Nc2nc(N3CCCC3)c3ccccc3n2)cc1	HIF-2a block 45.7, Peg3 promoter 99.5 | HIF-2a conf inactive | HIF-1a cs 104.3
CC(=O)Nc1ccc(NC(=O)c2oc3cc(C)c(C)cc3c2C)cc1	HIF-2a block 52 | HIF-2a conf 74 | HIF-1a cs inactive
Cc1ccc(NC(=O)CSc2nc3ccccc3c(=O)n2CCCN2CCCCC2)cc1Cl	Peg3 promoter 114 | Mdm2-MdmX confirm 103
Cc1ccccc1C(=O)N1CCN(c2ccc(NC(=O)c3ccc([N+](=O)[O-])o3)cc2)CC1	CF NFkB inh 64, MITF TRPM1 inh 81, HIF-2a block 96, Shn3 inh set2 99, Peg3 promoter 101 | HIF-2a conf inactive | HIF-1a cs 100
Cc1ccccc1C(=O)NCC(c1ccco1)N1CCc2ccccc2C1 (centres undefined)	none
Cc1ccc(C(=O)c2c(NC(=O)CSc3nnc(N)s3)sc3c2CCCC3)cc1	HIF-2a block 61.0 | HIF-2a conf inactive | HIF-1a cs 63.1
